According to PubChem BioAssay AID1468 (National Center for Advancing Translational Sciences (NCATS), 2008):
The campaign covered roughly 280,000 compounds. About 1,100 (0.39%) were called active. Another 7% or so got no clear call; they are omitted. Shown is part of a subset that was picked to be rich in actives. Unmarked numbers belong to inactive results. The call rests on the fitted dose curve; in most records, active means well fitted inhibition curve with a large enough effect; inconclusive means small, poorly fitted or top-dose-only effect, or effect the other way; inactive means flat fitted curve, though single readings scatter.

target: Microtubule-associated protein tau (Homo sapiens) (UniProt P10636); assay: qHTS for Inhibitors of Tau Fibril Formation, Fluorescence Polarization; conditions: K18 P301L tau heparin fibrillization, Alexa594 FP, 6 h; series mostly up to 57.7 µM; activity, negative = inhibition: at the top concentration; further: nearly all actives have a fitted effect of over 55% in size
Sequence (P10636 561-689 P618L limits assumed): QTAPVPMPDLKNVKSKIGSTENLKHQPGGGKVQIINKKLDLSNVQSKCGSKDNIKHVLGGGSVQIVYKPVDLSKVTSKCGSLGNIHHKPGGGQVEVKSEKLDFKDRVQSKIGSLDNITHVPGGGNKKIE
Description: NIH Molecular Libraries Probe Production Network [MLPCN]
NIH Chemical Genomics Center [NCGC]
Assay Provider: Carlo Ballatore, University of Pennsylvania
The microtubule-associated protein tau is an abundant protein in the axons of neurons that stabilizes microtubules. With its ability to modulate microtubule dynamics, tau contributes directly or indirectly, to key structural and regulatory cellular functions. Particularly important is the influence tau exerts on axonal transport, which allows signaling molecules, trophic factors and other essential cellular constituents to travel along the axons. Under pathological conditions, tau becomes sequestered into insoluble aggregates called neurofibrillary tangles. This phenomenon is believed to have pathological consequences by promoting axonal transport deficits that ultimately lead to synaptic dysfunction and neuronal loss. To identify inhibitors of tau aggregation, a heparin-induced tau fibril formation assay was used that employed a recombinantly expressed fragment of tau, K18 (Q242-E372), bearing a P301L mutation (Gustke et al. 1994; Hong et al. 1998).
Gustke, N., B. Trinczek, et al. (1994). "Domains of tau protein and interactions with microtubules." Biochemistry 33(32): 9511-22.
Hong, M., V. Zhukareva, et al. (1998).
Li, W. and V. M. Lee (2006). "Characterization of two VQIXXK motifs for tau fibrillization in vitro." Biochemistry 45(51): 15692-701.
von Bergen, M., S. Barghorn, et al. (2001). "Mutations of tau protein in frontotemporal dementia promote aggregation of paired helical filaments by enhancing local beta-structure." J Biol Chem 276(51): 48165-74.
NCGC Assay Protocol Summary:
For screening, 2 uL/well human K18 P301L (15 uM unlabeled and 0.24 uM Alexa 594-labeled tau final concentrations) in reagent buffer (100 mM sodium acetate pH 7) was dispensed into black solid 1536-well plates (Grenier) using a solenoid-based dispenser. Following transfer of 23 nL compound or DMSO vehicle by a pin tool, 2 uL/well heparin (20 uM final concentration) in reagent buffer was added and the plate centrifuged 15 s at 1000 RPM. Plates were incubated 6 hr at 37 C and then 1 uL/well ThT (30 uM final concentration) was added. After a 1 hr ambient incubation, the plates were read by an Envision (Perkin Elmer) to monitor Alexa 594 FP (555 nm excitation and 632 nm emission).
Keywords: NIH Roadmap, MLPCN, MLI, MLSMR, NCGC, qHTS, tau, tauopathies, Alzheimer's disease, fibril, neurodegeneration, aggregation
On the % scale 0 is the no-effect control and ±100 the full control effect; potency means the concentration at half of the fitted maximal effect.

In the case of `CCNS(=O)(=O)c1ccc(NC(=O)Nc2cccc(C(F)(F)F)c2)cc1`, the Potency is reported as 25.1 µM (active).
In the case of `CC(C)(C)c1nnc(NC(=O)C2c3ccccc3Oc3ccccc32)s1`, the Potency is reported as 15.8 µM (active).
With `O=C(Cn1c(=O)n(Cc2ccccc2)c(=O)c2sc3ccccc3c21)Nc1ccccc1F` the Potency was 28.2 µM (active).
`O=C(COC(=O)CCCSc1nc2ccccc2[nH]1)Nc1ccc(Oc2ccccc2)cc1` was tested, and the Potency was 15.8 µM (active).
For `Oc1c(C=Nc2cccc3nsnc23)ccc2ccccc12`, the Potency was 3.98 µM (active).
In the case of `COc1ccc(NC(=O)Cn2c(=O)n(Cc3ccc(C(=O)NCc4ccccc4Cl)cc3)c(=O)c3ccccc32)cc1`, the Potency is reported as 25.1 µM (active).
With `Cc1ccnc(-n2sc3ccccc3c2=O)n1` the Potency was 25.1 µM (active).
With `CSc1nc(Nc2ccc(F)cc2)cc(-c2ccccc2)n1` the Potency was 15.8 µM (active).
With `c1ccc(CSc2nnc(-c3ccco3)c(-c3ccco3)n2)cc1` the Potency was 12.6 µM (active).
`COc1ccc2c(c1OC)C(=O)OC2Nc1nc(-c2ccccc2)cs1` (stereo not given) was tested, and the Potency was 31.6 µM (active).

In order of rising “activity, negative = inhibition” value:
1. COc1ccc(Cn2c(=O)c3oc4ccccc4c3n(CC(=O)Nc3ccc(F)cc3F)c2=O)cc1  -17.2%
2. Cc1cc(C)c2sc(NC(=O)c3ccc(S(=O)(=O)N4CCCC4)cc3)nc2c1  -16.1%
3. Cc1nnc(N2CCC(C(=O)Nc3ccc(F)cc3)CC2)c2nn(-c3ccc(Cl)cc3)c(C)c12  -13.4%
4. COc1ccc(OC)c(NC(=O)Cn2c(=O)n(Cc3ccccc3)c(=O)c3ccccc32)c1  -13%
5. CCOC(=O)c1ccc(NC2=CC(c3ccc(OCC)cc3)N(c3ccc(C(=O)OCC)cc3)C2=O)cc1 (stereo not given)  -12.9%
6. COc1ccc(NC(=O)CSc2nc3ccccc3[nH]2)cc1  -11%
7. COc1ccc(N2C(=O)CSC23C(=O)N(Cc2cccc(F)c2)c2ccccc23)cc1Cl (stereo not given)  -10.2%
8. O=C(CCCn1c(=O)c2cccn2c2cccnc21)NCc1ccc(F)cc1  -10.2%
9. O=C(Nc1nnc(SCc2ccccc2)s1)c1ccco1  -10.1%
10. Cc1ccc(Cn2c(=O)n(CCCC(=O)NCc3ccccc3Cl)c(=O)c3ccccc32)cc1  -9.9%
11. COc1ccc(-c2csc(NC3OC(=O)c4ccccc43)n2)cc1 (stereo not given)  -9.14%
12. COc1ccc2c(c1OC)C(=O)OC2c1c(O)nc(SC)n(-c2ccccc2)c1=O (stereo not given)  -8.67%
13. Cc1ccc(OCCn2c(CNc3ccccc3C)nc3ccccc32)cc1  -8.29%
14. O=C(Cn1c(-c2cccs2)cc2ccccc21)NCCc1ccc(Cl)cc1  -7.69%
15. CC(=O)c1cccc(NC(=O)c2nc(-c3ccccc3)n(-c3cccc(C)c3)n2)c1  -7.49%
16. CCOC(=O)c1cccc(NS(=O)(=O)c2cc(-c3cnc(C)o3)ccc2OC)c1  -6.24%
17. O=[N+]([O-])c1ccc(N=Cc2c(O)ccc3ccccc23)cc1  -5.84%
18. CSc1nc(-c2ccccc2)nc(C(Cl)Cl)n1  -5.56%
19. Oc1ccc2ccccc2c1C=Nc1ccccc1  -3.62%
20. CCC(C)(C)NC(=O)C1c2ccccc2Oc2ccccc21  -3.37%
21. Cc1c(C(=O)NCc2ccccc2Br)oc2ccc3c(c12)C(=O)CC(C)(C)O3  -3.31%
22. CCOc1ccccc1NC(=O)Cn1c(=O)n(Cc2ccco2)c(=O)c2sc3ccccc3c21  -2.71%
23. CCN1C(=O)c2ccccc2S(=O)c2ccc(C(=O)NCc3ccc(F)cc3)cc21 (stereo not given)  -1.93%
24. CCc1nnc(NC(=O)CCCSc2nc3ccccc3[nH]2)s1  -0.721%
25. Brc1ccc(CSc2ccc(-c3ccco3)nn2)cc1  -0.453%
26. Cc1ccnc(SCC(N)=O)n1  -0.201%
27. Cc1ccc(NC(=O)Nc2cccc(C(F)(F)F)c2)nc1  1.19%
28. COc1ccc2c(Sc3ccc(C)cc3)c(C(=O)NC(C)c3ccccc3)[nH]c2c1 (stereo not given)  1.38%
29. Cc1cc(C)c(NC(=O)Cn2c(SCC(=O)NCc3ccccc3)nc3ccccc32)c(C)c1  2.13%
30. CC(C)C[C@H](NC(=O)Nc1cccc(C(F)(F)F)c1)C(=O)O  2.26%
31. CCC(C)NC(=O)C1c2ccccc2Oc2ccccc21 (stereo not given)  2.28%
32. Cc1cc(Nc2ccccc2)nc(N)n1  2.32%
33. O=C(OCc1cc(=O)n2nc(C3CC3)sc2n1)c1ccccc1Cl  2.73%
34. COc1ccc(N(CC(=O)NCCc2ccc(Cl)cc2)S(=O)(=O)c2c(C)nn(C)c2C)cc1  3.88%
35. COc1ccc(OC)c(-c2noc(N3CCN(c4cc(Cl)ccc4C)CC3)n2)c1  5.31%
36. Cc1cccc(Nc2cc(C)nc(-n3nc(C)cc3C)n2)c1  6.4%
37. Brc1ccc2c(c1)NC(c1cccnc1)=NC(c1ccccc1)=N2  6.59%
38. CCOC(=O)c1ccc(NC(=O)CSc2nc3c([nH]c4ccccc43)c(=O)n2C)cc1  6.83%
39. CCOC(=O)C1CCCN(C(=O)c2ccc(-n3ccc4ccccc43)s2)C1 (stereo not given)  17.1%
40. Cc1ccc(NC(=O)Nc2sc3nc4n(c(=O)c3c2C)CCC(C)CC4)c(Cl)c1 (stereo not given)  17.2%
